# Values without a mark were called inactive. No rule for the calls is given here.
# Target: Pantothenate synthetase (Mycobacterium tuberculosis (strain ATCC 25618 / H37Rv)) (UniProt P9WIL5)
# Assay: Recombinant Mtb pantothenate synthetase (PanC) inhibitors, coupled enzyme, confirmatory (AID 375);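 also: 0% = full reaction with vehicle and 100% = no enzyme background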
# Settings: coupled enzyme assay; at 10 µM, stronger effect = higher value
# Pantothenate synthetase (Mycobacterium tuberculosis (strain ATCC 25618 / H37Rv)), sequence (P9WIL5 whole entry, looked up): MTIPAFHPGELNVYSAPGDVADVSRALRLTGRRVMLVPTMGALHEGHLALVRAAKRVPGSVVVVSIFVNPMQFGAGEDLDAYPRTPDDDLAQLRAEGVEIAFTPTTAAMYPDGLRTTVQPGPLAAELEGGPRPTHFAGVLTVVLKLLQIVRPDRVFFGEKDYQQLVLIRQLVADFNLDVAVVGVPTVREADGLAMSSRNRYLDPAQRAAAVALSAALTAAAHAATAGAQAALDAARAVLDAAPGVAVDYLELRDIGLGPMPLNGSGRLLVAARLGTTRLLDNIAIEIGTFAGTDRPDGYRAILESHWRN
row,Structure (SMILES),inhibition [%]
1,Cc1ccc(S(=O)(=O)NCCNC(=O)c2ccccc2)cc1,4
2,CC1(C)CC(=O)C2=C(C1)Nc1ccccc1N=C2,0
3,C=CCOc1nc(N(C)C)nc(N(C)C)n1,7
4,Cc1ccc2[nH]c(=O)c3cc(C(=O)NCCN4CCN(C)CC4)sc3c2c1,0
5,COCCCn1c(SCC(=O)Nc2cccc(C)n2)nnc1-c1ccco1,0
6,Cn1cc(C2NC(=O)c3c(sc4c3CCCC4)N2)c2ccccc21 (centres undefined),0
7,Nc1nc(CN2CCN(Cc3ccc4c(c3)OCO4)CC2)nc(Nc2ccccc2)n1,0
8,O=c1cnnc(NCc2ccccc2)[nH]1,0
9,O=C(COC(=O)c1cc(-c2ccco2)nc2ccccc12)NCc1ccc2c(c1)OCO2,0
10,O=S1(=O)CC(N2CCOCC2)c2ccccc21 (centres undefined),0
11,CC(=O)c1cc(-c2ccccc2)n(CC(=O)N2CCC(N3CCCCC3)CC2)c1C,0
12,CC(=O)Nc1ccc2nc(-c3cccnc3)[nH]c2c1,0
13,COc1ccc(C(=O)Nn2c(C3CCC3)nc3ccccc3c2=O)c(OC)c1,0
14,Nc1nc(SCCOc2ccccc2)n[nH]1,0
15,Cc1cccc(OCCCC(=O)O)c1,3
16,CCCCOC(=O)CSc1nc2c(cc1C#N)C(=O)CC(C)(C)C2,0
17,CCC(C)(C)n1nnnc1C(c1ccncc1)N1CCN(c2cccc(OC)c2)CC1 (centres undefined),0
18,Cc1ccc(-c2nc(=S)c3c(n2Cc2ccco2)CCCC3)cc1,0
19,Cn1c(CCNC(=O)c2ccco2)nc2cc(NC(=O)C3CCCCC3)ccc21,0
20,COc1ccc(N2CCN(c3ccc(NC(=O)C4CCCCC4)cc3C#N)CC2)cc1,0

row,Structure (SMILES),inhibition [%]
1,Cc1noc(C)c1CSc1nc2ccccc2s1,2
2,CC1CN(C(=O)CSc2ncnc3sccc23)CC(C)O1 (centres undefined),0
3,Cc1nc2ccccc2c2oc(C(=O)N3CCC(N4CCCCC4)CC3)cc12,0
4,CN=C(Nc1ccc2c(c1)OCO2)SC1CC(=O)N(c2ccccc2)C1=O (centres undefined),0
5,CCC1CCCCN1CCNS(=O)(=O)c1ccc2c(c1)oc(=O)n2C (centres undefined),1
6,COc1ccc(C)cc1S(=O)(=O)N1CCN(Cc2ccccc2)CC1,11
7,COc1ccc(N2CCN(c3ccc(N)cc3C#N)CC2)cc1,7
8,Nc1ccc(S(=O)(=O)c2ccc(N)cc2)cc1,0
9,CCS(=O)(=O)N1CCCC(C(=O)NCc2ccccc2Cl)C1 (centres undefined),2
10,COc1ccc(C2c3sc(=O)[nH]c3SC3C4CCC(C4)C23)cc1 (centres undefined),7
11,CC(CCc1ccccc1)NC(=O)C1CCCN(c2nnc(-n3cccc3)s2)C1 (centres undefined),0
12,CC(CC(=O)NCc1ccccc1)C1CCCO1 (centres undefined),0
13,O=C(Nc1ccc(O)cc1)C1CCCN1S(=O)(=O)c1ccc(F)cc1 (centres undefined),0
14,CC1CCC(C(=O)NC(C(=O)NCCN2CCC(C)CC2)C(C)C)CC1 (centres undefined),0
15,Cc1ccc(C)c(SCC(=O)Nc2nnc(-c3ccccc3)o2)c1,10
16,COc1ccccc1-c1ccc(Nc2cccc(C(C)=O)c2)nn1,0
17,CC1(C)Cc2c(C#N)c(SCCC#N)nc(N3CCOCC3)c2CS1,0
18,CSc1cccc(NC(=O)C2CCN(S(=O)(=O)c3ccc(F)cc3)CC2)c1,0
19,c1ccc2c(SCc3cn4cccnc4n3)ncnc2c1,2

# — PubChem BioAssay
